# High-throughput results from PubChem BioAssay.
# Hits are enriched below; roughly 27% of the tested compounds scored in any of these assays.
# CYP2C9 inh = blockers of cytochrome P450 2C9 activity – biochemical, luminescence, ADME assay, primary screen | inhibition, % at 5 µM | P11712 | AID 777, 2007 | CYP2C9 Supersomes, luciferin-H conversion | 96,000 tested, 20% active;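 active = blocking of liver enzyme CYP2C9 beyond about 50% at 5 µM, limit read from the data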
# Target sequence (P11712 whole entry, looked up): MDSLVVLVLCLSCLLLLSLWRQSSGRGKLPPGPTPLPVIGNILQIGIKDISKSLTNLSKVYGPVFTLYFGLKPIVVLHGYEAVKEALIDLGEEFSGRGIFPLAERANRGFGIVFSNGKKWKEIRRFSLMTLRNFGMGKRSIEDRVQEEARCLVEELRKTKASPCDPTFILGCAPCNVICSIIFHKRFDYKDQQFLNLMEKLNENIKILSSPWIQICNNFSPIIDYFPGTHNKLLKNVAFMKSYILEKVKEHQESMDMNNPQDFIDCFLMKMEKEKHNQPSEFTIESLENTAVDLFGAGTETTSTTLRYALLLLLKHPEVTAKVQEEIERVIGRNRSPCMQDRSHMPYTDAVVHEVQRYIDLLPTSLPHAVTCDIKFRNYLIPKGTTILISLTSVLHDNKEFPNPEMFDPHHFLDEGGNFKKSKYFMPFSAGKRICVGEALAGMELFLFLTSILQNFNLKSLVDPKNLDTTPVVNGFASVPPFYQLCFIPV
# CYP2C9 act = human CYP2C9 activators, primary screen, biochemical, luminescence. Cytochrome P450 2C9 (Homo sapiens), P11712. recombinant CYP2C9, luciferin-H conversion; stronger effect = higher value; factor 1 = untreated enzyme, 0 = blocked. activation factor at 5 µM. 96,000 tested, 1.4% active. AID 1024, 2008;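 active = activation factor of 2 or more for CYP2C9 at a 5 µM dose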;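 also: 0 = sulfaphenazole-blocked wells and 1 = vehicle-only wells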
# Cav32 inh = Cav3.2 calcium influx blockers – cell-based, Fluo-4 calcium fluorescence, FDSS, MLSMR library, primary screen; AID 449739, 2010; Voltage-dependent T-type calcium channel subunit alpha-1H (Homo sapiens), O95180; Cav3.2-expressing cells; stronger effect = lower value; B-score at 10 µM; 100,000 tested, 4% active;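 active = single-dose well whose peak fluorescence ratio is a statistical outlier from its plate by either plate-standardised score or position-corrected B-score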
# CYP2C19 activ = human CYP2C19 activators, primary screen, biochemical, luminescence. Cytochrome P450 2C19 (Homo sapiens), P33261. recombinant CYP2C19, luciferin-H EGE luminescence; stronger effect = higher value; 0 = fully inhibited enzyme, 1 = untreated enzyme. activation factor at 5 µM. 96,000 tested, under 10 active;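 active = activation factor of at least 2 at 5 µM in the primary screen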;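 also: 0 = wells with 2.5 mM tranylcypromine and 1 = vehicle-only wells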
# CYP2C19 inh = blockers of cytochrome P450 2C19 activity – biochemical, luminescence, ADME assay, primary screen | AID 778, 2007 | inhibition, % at 5 µM | CYP2C19 Supersomes, luciferin-H EGE luminescence, 30 min | 96,000 tested, 21% active | P33261;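 active = CYP2C19 inhibition above a set limit at 5 µM in the primary screen, cut at about 50% in these data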;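 also: plate controls were negative control wells for no effect and 2.5 mM tranylcypromine positive control for full effect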
# Starred values were filed as active, the others as inactive; x = not tested or not shown.
SMILES,CYP2C9 inh,CYP2C9 act,Cav32 inh,CYP2C19 activ,CYP2C19 inh
CC(=O)Nc1ccc(S(=O)(=O)N2CCc3c(Cl)cccc3C2)cc1,-169,2.7*,-4.3*,0.4,65*
c1ccc(-c2nc3ccccc3s2)nc1,-4,1,0.45,0.9,9
O=C(c1cccc(Cl)c1)N1CCN(c2ccccn2)CC1,79*,0.2,-0.35,0.1,90*
CON1C(=O)CN(C(C)=O)C1c1ccc(Cl)cc1Cl (configuration not stated),-52,1.5,0.18,0.5,54*
Cc1[nH]n(-c2ccccc2)c(=O)c1/C=N/c1ccccn1,8,0.9,x,0.9,8
COc1ccc(NC(=O)c2cncc(Br)c2)c(S(=O)(=O)N2CCOCC2)c1,28,0.7,0.14,0.4,55*
Cc1ccc(C)c(C(=O)CC2(O)C(=O)N(C)c3ccccc32)c1 (configuration not stated),-4,1,-0.1,0.8,24
O=C(NCc1cccc(C(F)(F)F)c1)C1CCN(c2ncccn2)CC1,67*,0.3,0.14,0.8,16
COc1ccccc1NC(=S)NNC(=O)c1nn(C)c(C)c1Cl,10,0.9,0.69,0.7,29
CCC(=O)NS(=O)(=O)c1cccnc1Nc1ccc(Cl)cc1,96*,0,0.24,0.8,18
Fc1ccc(-c2nnc(NC3=NCCCCC3)o2)cc1,28,0.7,x,0.4,56*
CCOC(=O)C1CCN(CC(=O)Nc2c(C(=O)OC)[nH]c3ccc(Cl)cc23)CC1,45,0.5,-1.4,0.3,73*
O=C(NCCc1c[nH]c2ccc(Cl)cc12)c1cccnc1,87*,0.1,0.19,0.1,91*
COc1ccc(-c2cc(-c3ccccc3O)[nH]n2)cc1OC,23,0.8,-1.7,0.6,43
COc1ccc(C(=O)CSc2n[nH]c(-c3ccco3)n2)cc1,11,0.9,-0.53,0.7,29
O=S(=O)(c1cccc(-c2nc3ccccc3s2)c1)N1CCOCC1,0,1,-0.015,0.9,12
COC(=O)NC(=S)Nc1ccc(Oc2ccc(Cl)cc2Cl)c(Cl)c1,x,x,-0.079,x,x
CCOc1ccc(-c2nnn(CC(=O)c3cc(OC)ccc3OC)n2)cc1,-57,1.6,-2.7,0.9,12
Cc1csc(NC(=O)c2cccc(Cn3nc(C)c(Br)c3C)c2)n1,90*,0.1,-3.7*,0.1,93*
COc1ccc(-c2nc3ccncc3[nH]2)cc1OC,3,1,0.42,0.9,11
CCCn1ncc(OC)c(Cl)c1=O,-14,1.1,0.23,1,4
O=C(O)CS(=O)(=O)CC(=O)O,14,0.9,0.34,1,-3
CCOc1ccccc1N(CC(=O)Nc1ccc(C)cc1)S(C)(=O)=O,40,0.6,x,0.3,71*
Fc1ccccc1NC(=S)NNc1ncc(C(F)(F)F)cc1Cl,87*,0.1,x,0.4,55*
CCOC(=O)c1c(NC(=O)Cn2nc([N+](=O)[O-])c(Br)c2C)sc2c1CCC(C)C2 (configuration not stated),-16,1.2,-0.36,1.2,-15
SMILES,CYP2C9 inh,CYP2C9 act,Cav32 inh,CYP2C19 activ,CYP2C19 inh
O=S(=O)(c1ccccc1)N1N=C(c2cccs2)CC1c1ccc(Br)cc1 (configuration not stated),52*,0.5,-0.94,0.8,21
Cc1oc(-c2ccccc2)nc1CS(=O)CC(=O)N1CCc2ccccc2C1 (configuration not stated),68*,0.3,0.34,0.4,61*
Cc1ccc(NC(=O)c2ccc(CSc3nnc(-c4ccncc4)n3C)cc2)c(C)c1,66*,0.3,1.1,0.8,20
CCOc1ccc(C(=O)N2CCN(c3ccccc3)CC2)cc1OCC,41,0.6,0.081,0.6,39
CCc1nnc(NC(=O)CSc2nnc(-c3ccncc3)n2C)s1,x,x,-1.8,x,x
O=C(CSCc1ccc(Cl)cc1)Nc1ccc2c(c1)OCO2,x,x,-5.6*,x,x
Cc1cccc(-n2nnnc2SCc2csc(-c3ccccc3)n2)c1,x,x,-3.3*,x,x
O=C(c1noc2c1CCCC2)N1CCN(Cc2ccccc2)CC1,4,1,1.4,0,97*
Cc1cc(C)cc(OCC(=O)NNC(=O)CCC(=O)NCc2ccccc2)c1,x,x,-0.37,x,x
CCC1=C(OC(=O)N(CC)CC)N2C(=O)OC(=NCCOC)[C@]2(Cc2ccccc2)[C@H]2C1=CC[C@H]1C(=O)N(C)C(=O)[C@H]12,x,x,0.034,x,x
COc1cccc(-c2cc(C(=O)Nc3cc(OC)c(OC)c(OC)c3)no2)c1,31,0.7,-2.5,0.2,81*
Cc1ccc(O)c(C(=O)c2cnn(-c3ccccc3)c2)c1,-26,1.3,-0.99,0.8,23
CS(=O)(=O)Nc1ccccc1C(=O)NCc1ccco1,49,0.5,-0.18,0.8,25
NC(=O)C1CCCN(C(=O)Nc2cccc3ccccc23)C1 (configuration not stated),-13,1.1,0.57,1,0
COC(=O)C[C@H]1c2cc(C(F)(F)F)ccc2S(=O)(=O)N1C1CCCCC1,x,x,0.068,x,x
O=C(c1ccccc1)N1CCN(C(=O)c2ccncc2)CC1,x,x,0.14,x,x
CCCSC1=C(C#N)C(c2ccc(Cl)cc2Cl)CC(=O)N1 (configuration not stated),67*,0.3,-0.094,0.6,37
CCCCCSc1nnc(-c2cc(Br)ccc2N)c(=O)[nH]1,60*,0.4,-5*,0.9,11
N#CC1=C(N)C(C#N)(C#N)[C@H](c2ccncc2)[C@H]2CC3(CC=C12)OCCO3,71*,0.3,1.4,0.5,51*
CC(C)c1ccc(NC(=S)NCc2cccs2)cc1,32,0.7,-6.3*,0.6,42
Cc1ccc(N(CC(=O)NC2CCCC2)C(=O)c2c(C)noc2C)cc1C,29,0.7,0.82,0.8,18
CCOC(=O)C1=C(CN2CCC(C)CC2)NC(=O)NC1c1ccc(Cl)cc1 (configuration not stated),89*,0.1,-1.2,0.2,78*
